# Hit rate of the full screen: of about 5,500 compounds, about 2,000 (36%) were called active. About 18% were inconclusive and are not listed. Some of the results follow. A number with no mark means an inactive call. No stated cut-off is given here; in the data, active means normalized growth mostly below about 0.91 (no sharp cut-off); inconclusive means no clear call, values can overlap the other calls; inactive means mostly above about 0.92.
# Assay: chemical genetic growth profiling, strain panel (AID 1159580);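 further: tested at 20 µM; growth read once vehicle control cultures reached saturation at 30 °C; 1 = growth at the plate median or of vehicle wells; lower values mean less growth of the strain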
# Conditions: growth OD
compound,measurement,setting,value
C=Cc1c2[nH]c(c1C)C=c1[nH]c(c(C)c1C=C)=CC1N=C(C=c3[nH]c(c(C)c3CCC(=O)O)=C2)C(CCC(=O)O)=C1C (configuration not stated),normalized growth,"S. cerevisiae deletion strains, locus YJR075W, strain HOC1, hits give low values",0.947
same,normalized growth,"S. cerevisiae deletion strains, locus YKL009W, strain mrt4, hits give low values",0.791 (active)
same,normalized growth,"S. cerevisiae deletion strains, locus YKL068W, hits give low values",1.06
same,normalized growth,"S. cerevisiae deletion strains, locus YKL085W, strain MDH1 (second series), hits give low values",1.19 [resistant] (active)
same,normalized growth,"S. cerevisiae deletion strains, locus YKL085W, strain MDH1, hits give low values",1.19 [resistant] (active)
same,normalized growth,"S. cerevisiae deletion strains, locus YKL160W, strain elf1, hits give low values",0.963
same,normalized growth,"S. cerevisiae deletion strains, locus YKL190W, strain CNB1, hits give low values",0.99
same,normalized growth,"S. cerevisiae deletion strains, locus YKR001C, strain vps1, hits give low values",0.953
same,normalized growth,"S. cerevisiae deletion strains, locus YKR026C, strain gcn3, hits give low values",1.06
same,normalized growth,"S. cerevisiae deletion strains, locus YKR091W, strain srl3, hits give low values",1
same,normalized growth,"S. cerevisiae deletion strains, locus YLL001W, strain dnm1, hits give low values",1.02
same,normalized growth,"S. cerevisiae deletion strains, locus YLL026W, hits give low values",1.02
same,normalized growth,"S. cerevisiae deletion strains, locus YLL041C, strain sdh2, hits give low values",1.02
same,normalized growth,"S. cerevisiae deletion strains, locus YLR027C, strain aat2, hits give low values",1
same,normalized growth,"S. cerevisiae deletion strains, locus YLR039C, strain RIC1, hits give low values",0.996
same,normalized growth,"S. cerevisiae deletion strains, locus YLR058C, strain SHM2, hits give low values",0.976
same,normalized growth,"S. cerevisiae deletion strains, locus YLR102C, strain apc9, hits give low values",0.992
same,normalized growth,"S. cerevisiae deletion strains, locus YLR113W, strain HOG1, hits give low values",1.05
same,normalized growth,"S. cerevisiae deletion strains, locus YLR221C, strain rsa3, hits give low values",0.975
same,normalized growth,"S. cerevisiae deletion strains, locus YLR258W, strain gsy2, hits give low values",1.02
same,normalized growth,"S. cerevisiae deletion strains, locus YLR262C, strain YPT6 (second series), hits give low values",1.07
same,normalized growth,"S. cerevisiae deletion strains, locus YLR262C, strain YPT6, hits give low values",0.976
same,normalized growth,"S. cerevisiae deletion strains, locus YLR268W, strain sec22, hits give low values",1.06
same,normalized growth,"S. cerevisiae deletion strains, locus YLR320W, strain mms22, hits give low values",0.996
same,normalized growth,"S. cerevisiae deletion strains, locus YLR330W, strain CHS5, hits give low values",0.99
same,normalized growth,"S. cerevisiae deletion strains, locus YLR342W, strain FKS1 (second series), hits give low values",0.993
same,normalized growth,"S. cerevisiae deletion strains, locus YLR342W, strain FKS1, hits give low values",1.03
same,normalized growth,"S. cerevisiae deletion strains, locus YLR357W, strain rsc2, hits give low values",1.05
same,normalized growth,"S. cerevisiae deletion strains, locus YLR370C, strain arc18, hits give low values",0.999
same,normalized growth,"S. cerevisiae deletion strains, locus YLR371W, strain rom2, hits give low values",0.949
same,normalized growth,"S. cerevisiae deletion strains, locus YLR384C, strain iki3, hits give low values",1.04
same,normalized growth,"S. cerevisiae deletion strains, locus YLR418C, strain cdc73, hits give low values",0.885
same,normalized growth,"S. cerevisiae deletion strains, locus YML016C, strain PPZ1, hits give low values",0.979
same,normalized growth,"S. cerevisiae deletion strains, locus YML032C, strain rad52, hits give low values",1.01
same,normalized growth,"S. cerevisiae deletion strains, locus YML120C, strain ndi1, hits give low values",1.01
same,normalized growth,"S. cerevisiae deletion strains, locus YML124C, strain tub3, hits give low values",0.987
same,normalized growth,"S. cerevisiae deletion strains, locus YMR058W, strain fet3, hits give low values",0.912
same,normalized growth,"S. cerevisiae deletion strains, locus YMR078C, strain ctf18, hits give low values",0.993
same,normalized growth,"S. cerevisiae deletion strains, locus YMR125W, strain sto1, hits give low values",1.06
same,normalized growth,"S. cerevisiae deletion strains, locus YMR129W, hits give low values",1.06
same,normalized growth,"S. cerevisiae deletion strains, locus YMR205C, strain PFK2, hits give low values",1.02
same,normalized growth,"S. cerevisiae deletion strains, locus YMR223W, strain ubp8, hits give low values",0.972
same,normalized growth,"S. cerevisiae deletion strains, locus YMR231W, strain pep5, hits give low values",1.02
same,normalized growth,"S. cerevisiae deletion strains, locus YMR263W, strain SAP30, hits give low values",0.982
same,normalized growth,"S. cerevisiae deletion strains, locus YMR307W, strain GAS1, hits give low values",0.909
same,normalized growth,"S. cerevisiae deletion strains, locus YNL067W, strain RPL9B, hits give low values",1
same,normalized growth,"S. cerevisiae deletion strains, locus YNL071W, strain lat1, hits give low values",0.881 (active)
same,normalized growth,"S. cerevisiae deletion strains, locus YNL128W, strain TEP1, hits give low values",0.975
same,normalized growth,"S. cerevisiae deletion strains, locus YNL153C, strain GIM3, hits give low values",1
same,normalized growth,"S. cerevisiae deletion strains, locus YNL183C, strain NPR1, hits give low values",1.01
same,normalized growth,"S. cerevisiae deletion strains, locus YNL209W, strain ssb2, hits give low values",1.02
same,normalized growth,"S. cerevisiae deletion strains, locus YNL233W, strain BNI4, hits give low values",1.01
same,normalized growth,"S. cerevisiae deletion strains, locus YNL248C, strain rpa49, hits give low values",0.987
same,normalized growth,"S. cerevisiae deletion strains, locus YNL250W, strain rad50, hits give low values",1.02
same,normalized growth,"S. cerevisiae deletion strains, locus YNL271C, strain bni1, hits give low values",1.02
same,normalized growth,"S. cerevisiae deletion strains, locus YNL298W, strain CLA4, hits give low values",1
same,normalized growth,"S. cerevisiae deletion strains, locus YNL307C, strain MCK1, hits give low values",0.966
same,normalized growth,"S. cerevisiae deletion strains, locus YNL322C, strain KRE1 (second series), hits give low values",1.03
same,normalized growth,"S. cerevisiae deletion strains, locus YNL322C, strain KRE1, hits give low values",0.989
same,normalized growth,"S. cerevisiae deletion strains, locus YNR049C, strain mso1, hits give low values",1.01
same,normalized growth,"S. cerevisiae deletion strains, locus YNR052C, strain pop2, hits give low values",1
same,normalized growth,"S. cerevisiae deletion strains, locus YOL006C, strain TOP1, hits give low values",0.997
same,normalized growth,"S. cerevisiae deletion strains, locus YOL012C, strain htz1",0.933
same,normalized growth,"S. cerevisiae deletion strains, locus YOL147C, strain pex11, hits give low values",0.996
same,normalized growth,"S. cerevisiae deletion strains, locus YOR001W, strain rrp6, hits give low values",1.03
same,normalized growth,"S. cerevisiae deletion strains, locus YOR061W, strain CKA2, hits give low values",0.98
same,normalized growth,"S. cerevisiae deletion strains, locus YOR069W, strain VPS5, hits give low values",0.95
same,normalized growth,"S. cerevisiae deletion strains, locus YOR070C, strain gyp1, hits give low values",0.98
same,normalized growth,"S. cerevisiae deletion strains, locus YOR080W, strain dia2, hits give low values",1.01
same,normalized growth,"S. cerevisiae deletion strains, locus YOR083W, strain WHI5, hits give low values",0.951
same,normalized growth,"S. cerevisiae deletion strains, locus YOR106W, strain vam3, hits give low values",0.951
same,normalized growth,"S. cerevisiae deletion strains, locus YOR136W, strain idh2, hits give low values",0.982
same,normalized growth,"S. cerevisiae deletion strains, locus YOR144C, strain elg1, hits give low values",0.996
same,normalized growth,"S. cerevisiae deletion strains, locus YOR184W, strain ser1, hits give low values",0.964
same,normalized growth,"S. cerevisiae deletion strains, locus YOR231W, strain MKK1, hits give low values",1.05
same,normalized growth,"S. cerevisiae deletion strains, locus YOR265W, strain rbl2, hits give low values",1.01
same,normalized growth,"S. cerevisiae deletion strains, locus YOR270C, strain vph1, hits give low values",0.874
same,normalized growth,"S. cerevisiae deletion strains, locus YOR290C, strain snf2, hits give low values",0.997
same,normalized growth,"S. cerevisiae deletion strains, locus YOR316C, strain cot1, hits give low values",0.99
same,normalized growth,"S. cerevisiae deletion strains, locus YPL051W, strain arl3, hits give low values",0.949
same,normalized growth,"S. cerevisiae deletion strains, locus YPL055C, strain LGE1, hits give low values",0.903
same,normalized growth,"S. cerevisiae deletion strains, locus YPL078C, strain atp4, hits give low values",0.984
same,normalized growth,"S. cerevisiae deletion strains, locus YPL106C, strain sse1, hits give low values",0.982
same,normalized growth,"S. cerevisiae deletion strains, locus YPL240C, strain hsp82, hits give low values",0.994
same,normalized growth,"S. cerevisiae deletion strains, locus YPL241C, strain CIN2, hits give low values",0.994
same,normalized growth,"S. cerevisiae deletion strains, locus YPL256C, strain CLN2, hits give low values",1.1
same,normalized growth,"S. cerevisiae deletion strains, locus YPR119W, strain clb2, hits give low values",0.994
same,normalized growth,"S. cerevisiae deletion strains, locus YPR141C, strain kar3, hits give low values",1.01
same,normalized growth,"S. cerevisiae deletion strains, locus YPR163C, strain tif3, hits give low values",1
same,normalized growth,"S. cerevisiae deletion strains, locus YPR167C, strain met16, hits give low values",1
same,normalized growth,"S. cerevisiae deletion strains, strain wtn01, hits give low values",0.996
same,normalized growth,"S. cerevisiae strains, strain wild type, hits give low values",0.972
